# Measurements taken from PubChem BioAssay (NCI).
# About 83,000 compounds went through this panel and 20% of them were active in at least one assay; those are over-represented in the sample as a whole.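 For each line, cells grew in 96-well plates with the test compound present at a single concentration for 48 hours.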 A number with no mark means an inactive call. Activity calls are given as the source filed them. Rule for the calls: active = growth percent below 10; inactive = the rest.
# How the values were obtained:
# Test in all cases: NCI-60 one-dose screen, 48 h (100 = growth as untreated, 0 = no growth, -100 = all killed)
# NCI-H23 lung = details: 10 µM unless noted
# NCI-H226 lung = details: 10 µM unless noted
# NCI-H322M lung = details: 10 µM unless noted
# HOP-62 NSCLC = details: 10 µM unless noted
# NCI-H460 lung = details: 10 µM unless noted
# HOP-92 NSCLC = details: 10 µM unless noted
# NCI-H522 lung = details: 10 µM unless noted
# A549/ATCC NSCLC = details: 10 µM unless noted
# 786-0 renal = details: 10 µM unless noted
# COLO 205 colon = details: 10 µM unless noted
# DU-145 prostate = details: 10 µM unless noted
# K-562 leukemia = details: 10 µM unless noted
# MALME-3M melanoma = details: 10 µM unless noted
# MDA-MB-231 breast = details: 10 µM unless noted
# RXF 393 renal = details: 10 µM unless noted
# SF-268 CNS = details: 10 µM unless noted
# SF-295 CNS = details: 10 µM unless noted
# SF-539 CNS = details: 10 µM unless noted
# UACC-257 melanoma = details: 10 µM
# M14 melanoma = details: 10 µM unless noted
Compound,growth (NCI-H23 lung) [%],growth (NCI-H226 lung),growth (NCI-H322M lung) [%],growth (HOP-62 NSCLC),growth (NCI-H460 lung),growth (HOP-92 NSCLC),growth (NCI-H522 lung) [%],growth (A549/ATCC NSCLC) [%],growth (786-0 renal) [%],growth (COLO 205 colon),growth (DU-145 prostate) [%],growth (K-562 leukemia),growth (MALME-3M melanoma),growth (MDA-MB-231 breast) [%],growth (RXF 393 renal),growth (SF-268 CNS),growth (SF-295 CNS),growth (SF-539 CNS) [%],growth (UACC-257 melanoma) [%],growth (M14 melanoma) [%]
CCCC(=O)NC(c1cccnc1)c1cc(Cl)c2cccnc2c1O (stereo not given),44.7,48.9%,47.1,32.2%,25.3%,-5.51% (active),16.8,39.7,50.9,30.8%,62.9,19.7%,79.6%,45.1,80.5%,42.7%,10.8%,38,34.9,44
COc1ccc(OC)c(NC2=C(Cl)C(=O)C(C)=C(C)C2=O)c1,85.8,84.2%,103,92.1%,98.4%,96.6%,87.2,101,102,107%,104,55.8%,98.7%,76.6,107%,93.9%,100%,99,86.8,97.8
CC(C)N=C(N/C(N)=N/c1nc2ccccc2s1)NC(C)C,47.5,67.2%,62.2,55.4%,48.8%,30.8%,85.1,69.3,58.5,55.6%,85.6,23.1%,75.4%,56.3,51.9%,81.3%,43.8%,52.3,87.9,58
O=C1NC(=O)c2c1c1c3ccccc3ccc1c1[nH]c3ccccc3c21,15.8,12.2%,19.4,1.2% (active),6.41% (active),35.9%,11.3,23.5,18.6,28.8%,22.9,9.34% (active),-15.2% (active),34,-21.2% (active),5.68% (active),3.01% (active),18.4,44.1,15.9
CCOC(=O)/C(F)=C/C1CC1CCc1cccc(C(F)(F)F)c1 (stereo not given),101,102%,106,98.3%,111%,116%,100,107,103,103%,110,111%,106%,107,129%,105%,99.6%,99.4,111,98.9
CCc1ccc(NC(=O)N[C@@H](Cc2cccc(F)c2)C(=O)N[C@@H]2C(=O)N3CCC[C@H]3C(=O)N3CCCC[C@H]3C(=O)N[C@@H](CO)C(=O)N3C[C@H](C)C[C@H]3C(=O)O[C@H]2C)c(F)c1,32.9,-1.86% (active),51.1,37.8%,14.4%,2.76% (active),20.1,36.3,44.1,-50.4% (active),26.9,20.1%,41.5%,35.2,-11.7% (active),30.6%,15.8%,39.8,16,21.4
O=C(CCCCCCN1CC(=O)N2[C@@H](c3cc(F)cc(F)c3)c3[nH]c4ccccc4c3C[C@H]2C1=O)NO,77.4,98.1%,75.1,63.4%,64.4%,49.2%,41.2,90.5,90.9,53.1%,65.7,32.2%,30.7%,62,33.6%,79.8%,60%,60.5,44.1,51.9
COc1cc2cc(Oc3ccc(NC(=O)c4cccc(C(F)(F)F)c4)cc3)c(C)nc2cc1OCCN(C)C,90.4,95.5%,104,97.9%,47.1%,62%,99.9,89.2,60.1,95.8%,68.6,7.14% (active),-73.7% (active),79,39.6%,92%,-50.5% (active),63.3,93.2,80.8
CC(C)C(=O)Nc1ccc(-c2nc(-c3cccc(O)c3)c(-c3ccnc(Br)c3)[nH]2)cc1,63.4,65.4%,65.8,42.6%,46.5%,39.5%,48.4,69.8,12.9,59.3%,69.3,7.32% (active),40.8%,58.5,-31.5% (active),54.8%,-40.5% (active),34.5,52.7,49.4
COC(=O)Nc1ccc(-c2nc(-c3cccc(O)c3)c(-c3ccnc(Br)c3)[nH]2)cc1,67.2,63.8%,68.4,64.7%,26.8%,51.5%,56,62.2,34.6,95.4%,62.1,27.9%,54.1%,56.6,-4.89% (active),72.6%,27.8%,52.6,58.5,48.9
CCC(=O)Nc1ccc(-c2nc(-c3cccc(O)c3)c(-c3ccnc(Br)c3)[nH]2)cc1,86,74.2%,73.9,75%,20.9%,57.5%,57.8,83.6,46.8,80.4%,56,32.8%,59.8%,71.8,-4.84% (active),82.1%,45.8%,57.1,64.1,66.7
C(=C(\C1=NCCN1)n1cnc2ccccc21)/c1cccc2ccccc12,90.7,76.4%,88.2,88.6%,101%,8.37% (active),79.4,94,92.5,106%,98.1,84.9%,91.7%,81,46.9%,85%,76.9%,91.7,94.7,70
C/C(=N/Nc1nc(N/N=C(/C)c2ccc([N+](=O)[O-])cc2)nc(N2CCOCC2)n1)c1ccc([N+](=O)[O-])cc1,57.9,41.9%,86.7,86.2%,78.1%,64.1%,61.7,73.9,66.9,94.8%,81,79.7%,69.4%,43.5,69.2%,96%,66.5%,15.5,99.2,74.5
